Assay results: the supplement of paper PMC6555819

Columns and labels:
Experiment in all cases: PBM binding z-score (relative to random genomic background probes); higher = stronger binding; sequences stand for … in GC…GCGATTGACAGCGTAGAATGAAGG
[1] = tested on: FXR:RXRa (NR concentration 270 nM, RXRa partner concentration 90 nM)
Outline: (§1)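 The probes on custom Agilent 4×180K protein-binding microarrays were double-stranded, with 34-nt variable regions bearing direct-repeat seeds, single-nucleotide variants, half-site ablations and random human genomic background sequences. Incubation lasted 1 h with ligand-free nuclear receptor dimers in PBS pH 7.4, 2% milk, 0.02% Triton X-100, 1 mM DTT, 0.2 mg/mL BSA and 0.4 mg/ml salmon testes DNA. Antibodies against each partner (one per run) detected bound dimers, and fluorescence scans were regression-normalized. Binding z-scores take the random background probes as reference.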

[2] = tested on: LXRa:RXRa (NR concentration 270 nM, RXRa partner concentration 90 nM)
Outline: as §1

[3] = tested on: LXRa homodimer (NR concentration 270 nM)
Outline: as §1

[4] = tested on: LXRb:RXRa (NR concentration 270 nM, RXRa partner concentration 90 nM)
Outline: as §1

[5] = tested on: LXRb homodimer (NR concentration 270 nM)
Outline: as §1

[6] = tested on: PPARa:RXRa (NR concentration 270 nM, RXRa partner concentration 90 nM)
Outline: as §1

[7] = tested on: PPARg:RXRa (NR concentration 180 nM, RXRa partner concentration 90 nM)
Outline: as §1

[8] = tested on: PPARg:RXRa 270nM:90nM, anti-RXR (NR concentration 270 nM, RXRa partner concentration 90 nM)
Outline: as §1

[9] = tested on: PPARg:RXRa 30nM:10nM, anti-RXR (NR concentration 30 nM, RXRa partner concentration 10 nM)
Outline: as §1

[10] = tested on: PPARg:RXRa 90nM:30nM, anti-RXR (NR concentration 90 nM, RXRa partner concentration 30 nM)
Outline: as §1

[11] = tested on: PPARg:RXRa DBDmut IVT, anti-RXR (DBD mutation: RXRa K156A/R161A, NR concentration 270 nM, RXRa partner concentration 90 nM)
Outline: as §1

[12] = tested on: PPARg:RXRa IVT, anti-PPARg (NR concentration 270 nM, RXRa partner concentration 90 nM)
Outline: as §1

[13] = tested on: PPARg DBDmut:RXRa IVT, anti-PPARg (DBD mutation: PPARg1 K132A/R137A, NR concentration 270 nM, RXRa partner concentration 90 nM)
Outline: as §1

[14] = tested on: PPARg DBDmut IVT, anti-PPARg (DBD mutation: PPARg1 K132A/R137A, NR concentration 270 nM)
Outline: as §1

[15] = tested on: PPARg homodimer (NR concentration 180 nM)
Outline: as §1

[16] = tested on: PXR:RXRa (NR concentration 270 nM, RXRa partner concentration 90 nM)
Outline: as §1

[17] = tested on: PXR homodimer (NR concentration 270 nM)
Outline: as §1

[18] = tested on: RARa:RXR (NR concentration 270 nM, RXRa partner concentration 90 nM)
Outline: as §1

[19] = tested on: RARa homodimer (NR concentration 270 nM)
Outline: as §1

[20] = tested on: RARb:RXRa (NR concentration 270 nM, RXRa partner concentration 90 nM)
Outline: as §1

Sequence | PBM binding z-score [1] | PBM binding z-score [2] | PBM binding z-score [3] | PBM binding z-score [4] | PBM binding z-score [5] | PBM binding z-score [6] | PBM binding z-score [7] | PBM binding z-score [8] | PBM binding z-score [9] | PBM binding z-score [10] | PBM binding z-score [11] | PBM binding z-score [12] | PBM binding z-score [13] | PBM binding z-score [14] | PBM binding z-score [15] | PBM binding z-score [16] | PBM binding z-score [17] | PBM binding z-score [18] | PBM binding z-score [19] | PBM binding z-score [20]
GATACAGGTTCAGCTAGAGGCCAGAGTATGGAAA | 0.427 | 0.656 | -0.157 | 0.305 | -0.537 | 1.29 | 0.495 | 0.117 | -0.177 | -0.176 | -0.632 | -0.397 | -0.984 | -1 | 0.61 | 1.19 | -0.0373 | 1.64 | 0.321 | 1.35
ATATATAGGTTACATCCGGGTCATTCAGGCTATG | 3.03 | 5.06 | 2.32 | 3.45 | 1.23 | 4.67 | 6.17 | 5.45 | 2.59 | 4.8 | 7.41 | 7.26 | 3.67 | 2.9 | 2.67 | 4.12 | 2.95 | 4.05 | 1.77 | 2.51
ACAGACAGGTGAGTGAAGGTTACTCAGCTGGACG | 0.506 | 0.708 | -0.297 | -0.125 | -0.739 | 0.764 | 0.848 | 0.505 | -0.0853 | 0.0538 | 0.352 | 1.16 | 0.332 | 0.037 | 0.138 | 0.646 | -0.03 | 0.952 | 0.201 | 1.15
TCTCGGAAGACACGAAAGGTCAGAGCTCGACATC | 2.36 | 3.38 | 1.85 | 3.1 | 0.242 | 3.61 | 0.772 | 2.46 | 3.29 | 2.35 | 2 | 1.27 | 0.544 | -0.207 | 3.09 | 3.58 | 0.388 | 4.27 | 1.14 | 3.73
TCTTGTTGATCAATAGAGGTTAAGAAAGTGCGCT | 0.549 | 3.17 | 0.564 | 2.1 | 0.134 | 2.02 | -0.0546 | 1.87 | 2.82 | 2.46 | 1.5 | 0.913 | 0.422 | 1.13 | 0.192 | 2.89 | 0.147 | 1.71 | 0.519 | 1.05
TAGCCTAGGTCATTGGGCCAGTTTAGTACGCATC | 4.25 | 3.21 | 0.757 | 2.35 | 0.194 | 3.88 | 3.49 | 3.27 | 0.719 | 2.06 | 2.53 | 3.45 | -0.6 | 0.202 | 0.893 | 1.71 | -0.11 | 2.11 | -0.422 | 3.52
TCTAATTGGTCAAAGGTCACACACTCGAAATGCG | 6.13 | 5.81 | 4.4 | 5.53 | 2.67 | 6.59 | 10.7 | 9.75 | 10.1 | 12 | 3.57 | 6.22 | 4.31 | 4.82 | 12.2 | 6.35 | 1.5 | 7.91 | 5.86 | 5.27
TTACCAAGGTGAGCGGAGGTCGTTGATCCAACTC | 1.38 | 1.36 | -0.4 | 0.829 | -1.16 | 1.81 | 0.414 | 1.19 | 0.0694 | 0.605 | 1.19 | 2.32 | -0.403 | -0.114 | -0.196 | 4.22 | 0.00572 | 1.51 | -1.17 | 1.92
GCTTACGGGTCAAAGGTTTTAGCATGAATAGAAT | 6.63 | 4.06 | 0.0126 | 4.17 | 0.372 | 5.95 | 9.13 | 7.88 | 6.54 | 8.43 | 4.96 | 5.14 | 1.91 | 1.07 | 3.2 | 4.06 | 0.129 | 5.58 | 0.298 | 3.98
GCATATAGGTAATACAAAGTGAAAGTCCGATTGT | -0.614 | -0.368 | -0.219 | -0.304 | -0.361 | 0.632 | 1.12 | 0.884 | 0.583 | 0.849 | 4.28 | 2.73 | 0.942 | 1.36 | -0.267 | -0.28 | -0.0675 | -0.178 | 0.391 | -0.152
TCTGGTAGATCAATAGAGGTTAAGAAAGTGCGCT | 0.764 | 3.4 | 0.62 | 1.81 | -0.161 | 1.62 | -0.137 | 1.4 | 2.44 | 1.78 | 1.4 | 0.577 | 0.241 | 0.106 | 0.418 | 3 | 0.367 | 1.75 | 0.0136 | 0.93
CCGACTGGGGCATAAGGTTACCACAAGCCAGCCC | 0.502 | 1.28 | -0.388 | 0.812 | -0.551 | 2.07 | 2.44 | 3.27 | 0.735 | 2.92 | 2.87 | 3.09 | -1.04 | -1.03 | 0.364 | 0.223 | -0.315 | 1.25 | -0.43 | 1.73
CCTTACGGGTCACTGACAGGTTAAAGCATTTGGA | 5.65 | 4.59 | 0.409 | 3.69 | -0.38 | 5.05 | 4.6 | 4.5 | 1.97 | 3.25 | 3.63 | 4.02 | 0.71 | 0.495 | 4.09 | 3.98 | 0.033 | 5.21 | 0.619 | 3.94
ATCGAAAGTTCGACGAGGTGAGTATACACCGTTT | 0.939 | 0.833 | -0.161 | 0.494 | 0.233 | 1.18 | 0.693 | 0.561 | 0.0902 | 0.117 | -0.191 | 0.687 | 0.332 | 1.16 | 0.996 | 1.42 | 2.24 | 1.03 | -0.0858 | 2.32
CTCGAAAGGTCGGCTGAGGTGAGTATACGGATAA | 3.7 | 2.47 | -0.364 | 1.86 | -0.336 | 3.62 | 0.965 | 2.18 | 0.306 | 1.12 | -0.0166 | 1 | -0.0144 | -0.891 | 1.16 | 4.09 | -0.42 | 3.02 | -0.275 | 3.56
